For 17 compounds, composite z-score and z-score results are on record in PubChem BioAssay.

Active and inactive are the calls of the source. Unless noted, the rule behind the calls is not given here.

The subject of assay [1] is XIP peptide (Xip251-270) binding. Put plainly: small-molecule binders of XIP peptide, primary screen, biochemical, small-molecule microarray, fluorescence 635/667 nm, 0.1 µg/mL protein (AID 1182). The following applies: fluorescent protein binding, 635 nm, higher = more signal, called active from +8 up or from −8 down.
In assay [2] the test system is XIP peptide (Xip251-270). Put plainly: small-molecule binders of XIP peptide, primary screen, biochemical, small-molecule microarray, fluorescence 635/667 nm, 0.5 µg/mL protein (AID 1183). Particulars: small-molecule microarray binding, fluorescence 635 nm; higher = more signal.
Assay [3] is described as follows: Plasmodium falciparum growth inhibition, primary screen, strain 3D7, DAPI fluorescence, 100 nL (AID 1184).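 Note: parasites grown inside human red blood cells in medium with human serum.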 The following applies: P. falciparum 3D7 growth, 3 d, higher = more signal.
Assay [4] has as its target Homeobox protein Hox-A13 (Mus musculus) (UniProt Q62424). Put plainly: inhibitors of HoxA13-DNA binding, primary screen, biochemical, fluorescence polarization, labeled oligonucleotide (AID 1185). The following applies: 15 min, higher = more signal, called active from +8 up or from −8 down.
The nature of assay [5]: inhibitors of hydroxyurea-induced Chk1 phosphorylation, primary screen, imaging, HeLa, phospho-Chk1 antibody, percent positive cells (AID 1186). The following applies: hydroxyurea-induced phospho-Chk1 immunofluorescence imaging, higher = more signal.
Assay [6] can be described thus: inhibitors of hydroxyurea-induced Chk1 phosphorylation, primary screen, imaging, HeLa, phospho-Chk1 nuclear intensity (AID 1187). The following applies: hydroxyurea-induced phospho-Chk1 immunofluorescence imaging, higher = more signal.

Sequence of Homeobox protein Hox-A13 (Mus musculus) (Q62424 whole entry, looked up): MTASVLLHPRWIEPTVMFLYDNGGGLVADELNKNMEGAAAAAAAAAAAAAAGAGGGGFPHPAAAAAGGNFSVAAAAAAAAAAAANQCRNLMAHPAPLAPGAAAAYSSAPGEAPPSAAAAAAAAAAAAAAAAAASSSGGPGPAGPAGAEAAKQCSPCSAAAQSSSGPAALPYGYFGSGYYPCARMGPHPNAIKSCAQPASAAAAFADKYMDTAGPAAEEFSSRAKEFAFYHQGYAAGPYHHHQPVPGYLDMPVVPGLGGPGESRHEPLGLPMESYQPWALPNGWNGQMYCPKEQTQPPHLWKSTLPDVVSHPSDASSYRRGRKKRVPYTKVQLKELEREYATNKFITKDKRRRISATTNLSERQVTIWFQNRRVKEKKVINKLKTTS

Take `COC(=O)[C@@]1(Cc2ccc(F)cc2)[C@H]2c3cc(C(=O)N4CCCC4)n(CCc4c[nH]c5ccccc45)c3C[C@H]2CN1C(=O)c1ccccc1`: the composite z-score was 0.0236 (inactive) in assay [1] and 0.714 in assay [2]. The z-score in assay [3] was -1.55; in assay [4], -3.15 (inactive); in assay [5], 0.916 (inactive); in assay [6], 0.634 (inactive).
Consider `NC(=O)NCC#Cc1ccc2c(c1)[C@]1(C(=O)N2)[C@H](c2ccccc2OCCO)N2[C@H](c3ccccc3)[C@H](c3ccccc3)OC(=O)[C@H]2[C@@H]1C(=O)NC[C@H](O)c1ccccc1`, for which the composite z-score in assay [1] is 0.427 (inactive); in assay [2], 0.209. The z-score was -0.521 in assay [3], -3.58 (inactive) in assay [4], -0.552 (inactive) in assay [5] and -0.793 (inactive) in assay [6].
Turning to `COc1ccc([Si](C)(C)[C@@H]2[C@@H](CC(=O)N3CCC[C@H]3CO)O[C@]3(C(=O)N(Cc4cccc(N5C(=O)COc6ccccc65)c4)c4ccccc43)[C@H]2C)cc1`, the composite z-score was 0.527 (inactive) in assay [1] and 0.608 in assay [2]. In addition, the z-score in assay [3] was -0.317; in assay [4], -2.42 (inactive); in assay [5], -0.167 (inactive); in assay [6], -0.614 (inactive).
On to `[N-]=[N+]=Nc1ccccc1[C@H]1OC(c2ccc(OCCCO)cc2)=N[C@@]1(Cc1ccccc1)C(=O)NCCN1CCOCC1`, for which the composite z-score is 0.0125 (inactive) in assay [1] and 0.83 in assay [2]. The z-score in assay [3] is -2.18; in assay [4], -2.71 (inactive); in assay [5] it was -0.116 (inactive); in assay [6], 0.205 (inactive).
For `CCCCC(CC)C(O)C1C=CC2C(=O)N(c3ccccc3)C(=O)C2N1Nc1ccc(C#N)cc1` (configuration not stated), the composite z-score in assay [1] is 0.742 (inactive); in assay [2], 0.784. For the same compound, the z-score in assay [3] was 0.128; in assay [4] it was -1.83 (inactive); in assay [5], -0.185 (inactive); in assay [6], -0.153 (inactive).
Consider `CCCCC=C[C@@H](NC(=O)OCc1ccccc1Cl)c1ccccc1`, for which the composite z-score in assay [1] was -0.549 (inactive); in assay [2] it was 0.573. Also, the z-score was -1.37 in assay [3], 2.14 (inactive) in assay [4], 0.663 (inactive) in assay [5] and -0.117 (inactive) in assay [6].
For the compound `COC(=O)[C@@]1(Cc2ccc(OC)cc2)[C@H]2c3cc(C(=O)N4CCCC4)n(CCc4c[nH]c5ccc(O)cc45)c3C[C@H]2CN1C(=O)c1ccccc1`, the composite z-score in assay [1] is 0.903 (inactive); in assay [2] it was 0.864. Further, the z-score was -1.44 in assay [3], -4.21 (inactive) in assay [4], 0.336 (inactive) in assay [5] and 0.258 (inactive) in assay [6].
In the case of `COc1cccc(C)c1NC(=O)O[C@H]1[C@H](OC(=O)Nc2ccccc2-c2ccccc2)[C@H](OC(=O)Nc2ccccc2-c2ccccc2)[C@@H](OC)O[C@@H]1CO`, the values for the composite z-score in assay [1] and in assay [2] were 0.201 (inactive) and 0.729, respectively. The z-score was -2.51 in assay [3], -1.28 (inactive) in assay [4], -0.8 (inactive) in assay [5] and -1.12 (inactive) in assay [6].
Take `COc1cc(C(O)C2C=CC3C(=O)N(C)C(=O)C3N2Nc2ccccc2)cc(OC)c1OC` (configuration not stated): the composite z-score is 1.13 (inactive) in assay [1] and -0.0114 in assay [2]. Also, the z-score in assay [3] was -0.164; in assay [4] it was -3.7 (inactive); in assay [5], -0.129 (inactive); in assay [6] it was -0.0016 (inactive).
Consider `COc1ccc([Si](C)(C)[C@@H]2[C@@H](CC(=O)N3Cc4ccccc4C[C@H]3CO)O[C@]3(C(=O)N(Cc4ccc(N5C(=O)c6cccc7cccc5c67)cc4)c4ccccc43)[C@H]2C)cc1`, for which the composite z-score in assay [1] was 0.685 (inactive); in assay [2], 0.747. The z-score is -0.962 in assay [3], -1.98 (inactive) in assay [4], 0.143 (inactive) in assay [5] and 0.973 (inactive) in assay [6].
Regarding `COC(=O)c1c(CC[C@@H](CO)NC(=O)N[C@@H](C)Cn2cc(-c3ccccn3)nn2)oc(C(C)=O)c1C(=O)OC`, the composite z-score in assay [1] is 1.29 (inactive); in assay [2] it was 0.881. Besides, the z-score was -1.89 in assay [3], 0.452 (inactive) in assay [4], -0.207 (inactive) in assay [5] and 0.363 (inactive) in assay [6].
Consider `COc1cc(NN2C(C(O)c3ccco3)C=CC3C(=O)N(C)C(=O)C32)cc(OC)c1OC` (configuration not stated), for which the figures for the composite z-score in assay [1] and in assay [2] were -0.0656 (inactive) and -0.423, respectively. The z-score was -0.188 in assay [3], -3.41 (inactive) in assay [4], 0.476 (inactive) in assay [5] and 0.18 (inactive) in assay [6].
For the compound `C=CCNC(=O)[C@@H]1[C@H]2C(=O)O[C@H](c3ccccc3)[C@H](c3ccccc3)N2[C@H](c2ccccc2OCCO)[C@@]12C(=O)N(C(=O)OCCOC)c1ccc(C#CC3(O)CCCCCC3)cc12`, the composite z-score was 0.99 (inactive) in assay [1] and 0.674 in assay [2]. Moreover, the z-score in assay [3] was -2.21; in assay [4] it was -2.56 (inactive); in assay [5] it was -0.0659 (inactive); in assay [6], 0.294 (inactive).
`CCOC(=O)C[C@H]1[C@H](OC(=O)c2ccc(C(=O)c3ccccc3)cc2)[C@@H](NC(=O)CC(C)C)c2cc(OCCCO)ccc2N1C(=O)c1ccccc1`: the values for the composite z-score in assay [1] and in assay [2] were 0.786 (inactive) and 0.671, respectively. In addition, the z-score in assay [3] is 1.38; in assay [4], -3.51 (inactive); in assay [5], 0.309 (inactive); in assay [6], -0.0385 (inactive).
Turning to `COc1cc2c(cc1O)C(c1ccc(CN3CCCC3)cc1)N(Cc1cc3c(cc1Br)OCO3)CC2` (configuration not stated), the composite z-score is 0.0473 (inactive) in assay [1] and 0.723 in assay [2]. The z-score in assay [3] is -2.36; in assay [4], -1.73 (inactive); in assay [5] it was 0.055 (inactive); in assay [6], 0.174 (inactive).
For `COc1ccc(CCNC(=O)[C@@]2(Cc3ccccc3I)c3ccccc3C(=O)N(C3CCCCC3)[C@H]2c2ccc(CO)cc2)cc1`, the composite z-score in assay [1] is 0.898 (inactive); in assay [2], 0.372. For the same compound, the z-score in assay [3] is -2.22; in assay [4], -2.56 (inactive); in assay [5], -0.312 (inactive); in assay [6], -0.543 (inactive).
Take `CCOC(=O)C[C@H]1[C@H](OC(=O)Cc2ccc3c(c2)OCO3)[C@@H](NC(=O)c2ccc3ccccc3n2)c2cc(OCCCO)ccc2N1C(=O)c1ccc2ccccc2n1`: the composite z-score in assay [1] was -0.113 (inactive); in assay [2], 0.66. Moreover, the z-score in assay [3] is -2.58; in assay [4], -2.98 (inactive); in assay [5] it was -0.663 (inactive); in assay [6] it was -0.162 (inactive).
